Source: PubChem BioAssay
Compounds with a hit are over-represented: about 1.9% of the library has one in this group of screens.
Menin-MLL TR inh = menin-MLL binding inhibition, Texas Red mutant peptide; Menin + Texas Red MLL mutant peptide, fluorescence polarization; Potency, µM (series often up to 61.6 µM), inactives show at the highest dose FP activity change, negative = inhibition, actives largely listed as inhibitors; 0.23% of 270,000 active; AID 1768; active = well fitted inhibition curve with a large enough effect in the polarisation, with a control signal flat, not every such curve was filed as active; inconclusive = small, poorly fitted or top-dose-only effect, or effect the other way, or a change in a side signal; inactive = no such curve, though single readings can be large or run the other way; the % refers to the polarisation; also: potency is read from the fitted curve at half-maximal effect; % of control where 0% means no effect
ClpP mod = qHTS Assay for Activators of ClpP; ATP-dependent Clp protease proteolytic subunit (Bacillus subtilis (strain 168)), P80244; purified B. subtilis ClpP, FRET peptide cleavage, 20 min; Potency, µM (series often up to 57.5 µM), without a hit: top-dose activity change, negative = active; 1.9% of 340,000 active; active = well fitted falling curve with a large enough effect; inconclusive = small, poorly fitted or top-dose-only effect; inactive = no such curve, though single readings can be large or run the other way; also: potency is read from the fitted curve at half-maximal effect; the source files actives as falling curves though it sought activators and does not explain the sign; nearly all actives have a fitted effect of over 65% in size
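FRET quenching reversal measured ClpP activation: 10 microg/mL B. subtilis ClpP at pH 8 with the FRET-FV decapeptide, read at 430 nm after 320 nm excitation. The 20-min minus 0-min signal was scaled between DMSO/no-enzyme wells and ADEP (5.8 microM final).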
CXXC DNA block = blocks binding of human MLL CXXC domain to DNA; MLL-CXXC / FITC-HOXA9 DNA fluorescence polarization; Potency, µM (highest dose often 115 µM), for inactives: at the highest dose activity change, negative = inhibition, hits mostly inhibitors; Q03164; 0.037% of 290,000 active; active = well fitted inhibition curve with a large enough effect in the polarisation, with a control signal flat, not every such curve was filed as active; inconclusive = small, poorly fitted or top-dose-only effect, or effect the other way, or a change in a side signal; inactive = no such curve, though single readings can be large or run the other way; the % refers to the polarisation; also: potency is read from the fitted curve at half-maximal effect
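Steps: dispense CXXC domain solution (7 uM) → pin compounds or unlabeled HOX-A9 DNA control → 5 min ambient → add FLSN-HOX-A9 solution (50 nM) → spin → 30 min ambient → fluorescence polarization. Tris pH 7.5/NaCl/DTT/BSA buffer.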
Epigenetic reg = regulators of epigenetic silencing causing reporter derepression in mouse cells; AID 1865; Potency, µM (series often up to 53.9 µM), inactives show at the top dose GFP activation, hits mostly activators; murine LDR cells, GFP reporter derepression, 30 h; 0.2% of 280,000 active; active = well fitted activation curve with a large enough effect; inconclusive = small, poorly fitted or top-dose-only effect; also: potency is read from the fitted curve at half-maximal effect; % of control where 0% means no effect; nearly all actives have a fitted effect of over 60% in size
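Murine LDR cells bearing a silenced CMV-driven GFP reporter were exposed to compound for 30 h at 37 C. After PBS washes, GFP-positive cells (20-120 um objects) counted by laser-scanning microplate cytometry.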
PINK1 modulator = modulators of PINK1 expression; 0.2% of 410,000 active; Potency, µM (highest dose often 76.6 µM), inactives show at the highest dose activation (PINK1 increase), actives largely listed as activators; PINK1 immunofluorescence, high-content cytometry, 24 h; active = well fitted activation curve with a large enough effect; inconclusive = small, poorly fitted or top-dose-only effect; cell line not stated here; also: potency is read from the fitted curve at half-maximal effect; % of control where 0% means no effect; nearly all actives have a fitted effect of over 65% in size
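PINK1 protein level read as immunofluorescence by microplate cytometer in a fixed, stained stable cell line after 24 h exposure to five compound concentrations, with CCCP as control.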
Menin-MLL FL inh = menin-MLL binding inhibition, fluorescein peptide; Fluorescence polarization, fluorescein-MLL peptide displacement from menin; FP activity change, % at 61.4 µM; AID 1766; 290,000 tested, under 10 active; active = well fitted curve in the direction sought with a large enough effect in the polarisation, not every such curve was filed as active; inconclusive = small, poorly fitted or top-dose-only effect, or effect the other way, or a change in a side signal; inactive = no such curve, though single readings can be large or run the other way; the % refers to the polarisation; also: % of control where 0% means no effect
Active calls of the source: *; ? = inconclusive; / = no result given; [ ] = remark or other dose.

SMILES	Menin-MLL TR inh	ClpP mod	CXXC DNA block	Epigenetic reg	PINK1 modulator	Menin-MLL FL inh
CN(C(=O)C1CCOC1)c1nnc(-c2ccccn2)s1 (configuration not stated)	5%	285%	16%	-1%	-1%	3
O=C(Nc1cccc(-c2cn3cccnc3n2)c1)c1ccc2c(c1)OCO2	6%	28µM*	23%	0%	-1%[38.3 µM]	1
COc1ccccc1CCNC(=O)c1ccc2c(c1)c(C)c(C)n2Cc1ccc(Cl)cc1	/	?	/	-2%	-1%	/
Cc1ccccc1NCc1ccc(O)c2ncccc12	6%	4%	156%	?	11µM*	2
O=C1NC(c2ccc(Cl)cc2)Nc2ccccc21 (configuration not stated)	?	/	-5%	-6%	-1%	0
CCC1(C)NC(c2ccc3c(c2)OCO3)=CC(c2ccccc2O)N1 (configuration not stated)	/	-13%	/	/	1%	/
Cc1coc2c1c(C)cc1oc(=O)cc(C)c12	/	-26%	/	-1%	-2%	/
Cc1cc(N2CCOCC2)nc2ccccc12	1%	25µM*	5%	-1%	1%	3
CCOc1cnc(-c2ccc(OC)cc2)o1	0%	25µM*	-3%	-1%	1%	-3
CC(=O)Nc1ccc(S(=O)(=O)NC(CC(=O)N(C)Cc2ccccc2)C(C)C)cc1 (configuration not stated)	-5%	14µM*	3%	-1%	0%	4
O=C(NCC1(N2CCOCC2)CCCC1)c1cnn(-c2nccc(-c3ccco3)n2)c1C1CC1	/	/	/	/	0%	/
c1ccc2nc3[nH]cnc3nc2c1	10%	22µM*	-1%	-3%	?	1
Cn1c(SCC2CCCO2)nnc1C1CCN(Cc2ccco2)CC1 (configuration not stated)	/	/	/	/	-1%	/
CN(C)S(=O)(=O)c1cccc(NC(=O)COC(=O)[C@H](Cc2ccccc2)NC(=O)c2ccco2)c1	/	28µM*	/	/	-1%	/
CN(c1ccccc1)P(=O)(N(C)c1ccccc1)N(C)c1ccccc1	?	1%	-5%	2%	16µM*	-2
COc1ccc(C(=O)Oc2ccc(C3NC(=O)c4c(sc5c4CCN(C)C5)N3)cc2OC)cc1 (configuration not stated)	/	18µM*	/	5%	0%	/
C=CCn1c(SCC(=O)c2[nH]c(C)c(C(C)=O)c2C)nnc1-c1ccncc1	/	32µM*	9%	-1%	0%	15
Cc1cnc(NC(=O)C2CC(=O)N(c3ccc4c(c3)OCCO4)C2)s1 (configuration not stated)	/	28µM*	/	/	6%	/
CC1=C(C(=O)OCC2CCCO2)C(c2ccncc2)C2=C(CCCC2=O)N1 (configuration not stated)	11%	22µM*	4%	-1%	2%	-1
CCC(O)CNC(=O)c1cnn(-c2ncc3c(n2)-c2ccccc2CCC3)c1C1CC1 (configuration not stated)	/	/	/	/	0%	/
Cc1ccnc(NC(c2ccccc2)c2ccc3cccnc3c2O)c1 (configuration not stated)	/	/	/	/	2%	/
O=C1CC(c2nc3ccccc3n2CCC2CCCCC2)CN1c1ccccc1Cl (configuration not stated)	/	-16%	/	-2%	1%	/
O=C(Nc1cccc(S(=O)(=O)N2CCCCC2)c1)c1ccccc1NS(=O)(=O)c1ccc(F)cc1	26%	32µM*	-5%	3%	14µM*	6
COc1cc2c(C#CCCCO)c(-c3ccc(C#N)cc3)oc(=O)c2cc1OC	/	14µM*	/	/	7%	/
CC(C)C(NS(C)(=O)=O)c1nnc2n1CCN(Cc1ccc(C#CC(C)(C)O)cc1)CC2 (configuration not stated)	/	/	/	/	1%	/
SMILES	Menin-MLL TR inh	ClpP mod	CXXC DNA block	Epigenetic reg	PINK1 modulator	Menin-MLL FL inh
O=C(CSc1cccc2cccnc12)OCC(=O)c1ccccc1	19%	25µM*	1%	?	-2%	3
O=C(Cn1c(=O)oc2cc(S(=O)(=O)N3CCCC3)ccc21)Nc1ccc(OC(F)(F)F)cc1	/	-1%	/	-1%	0%	/
CCOC(=O)c1ccc(N(C(=O)c2ccccc2)c2ccccc2)cc1	/	-4%	/	/	/	/
Cc1ccc(OCC(=O)N(Cc2ccc(Cl)cc2)CC2CCCO2)cc1C (configuration not stated)	/	0%	/	-2%	1%	/
CCOC(=O)C1CCCCN1C(=O)c1cnn(-c2nccc(-c3cc(C)sc3C)n2)c1C1CC1 (configuration not stated)	/	/	/	/	1%	/
Cc1cc(-c2nnc(CCC(=O)NCc3cc(F)cc(C(F)(F)F)c3)o2)no1	/	28µM*	5%	/	1%	/
CC1(C)Oc2cc(N)c([N+](=O)[O-])cc2O1	-20%	32µM*	0%	-1%	2%	0
S=c1nc(-c2ccccc2)c(-c2ccccc2)n[nH]1	5%	0%	1%	2%	2%	0
CCOC(=O)c1[nH]c2ccc(OC)cc2c1NC(=O)CN1CCN(c2ccccn2)CC1	-1%	/	-1%	4%	/	0
CCOC(=O)c1oc2nc(C(C)C)c3c(c2c1N)CC(C)(C)OC3	-11%	?	-5%	-1%	1%	-3
COc1ccc(-c2ccc(C(=O)Nc3ccc4c(c3)OCO4)c3occc23)c(C)c1	/	32µM*	/	/	2%	/
O=C(NCc1ccc(F)cc1)c1cc2c(s1)-c1ccccc1SC2	/	4%	/	16%	0%	/
CCOC(=O)c1ccccc1NC(=O)c1ccccc1NS(C)(=O)=O	8%	35µM*	0%	1%	0%	-3
Cc1ccc(NS(=O)(=O)c2ccc(Cl)c(C(=O)Nc3ccccc3-c3nc4ccccc4[nH]3)c2)cc1C	?	35µM*	1%	-3%	19%	3
COc1ccc(C(NC(=O)C2CCCCC2)c2c(O)ccc3ccccc23)cc1 (configuration not stated)	?	25µM*	6%	-1%	1%	9
COc1ccc(NC(=O)c2cc(C(C)C)on2)cc1OC	?	-2%	5%	-1%	5%[38.3 µM]	3
COc1ccc(CC(=O)N2CCN(c3ccc(C4=NNC(=O)CC4C)cc3)CC2)cc1 (configuration not stated)	-29%	28µM*	-2%	0%	0%	-3
Cc1nc(N2CCOCC2)c(C#N)c2c1COC(C)(C)C2	-15%	32µM*	7%	-1%	3%[38.3 µM]	8
Cc1cc(NC(=O)/C(C#N)=C/c2ccc(-c3cccc(C(F)(F)F)c3)o2)n(-c2ccccc2)n1	6%	-4%	-2%	?	11%	5
COc1ccccc1C1CN(Cc2cccc3c2OCO3)Cc2ccccc2O1 (configuration not stated)	/	/	/	/	-1%	/
N#CC1=C(N)C(C#N)(C#N)[C@H](c2ccoc2)[C@H]2CN(Cc3ccccc3)CC=C12	-6%	-4%	?	1%	?	?
CCCCn1c(NC(C)=O)c(C#N)c2nc3ccccc3nc21	?	28µM*	-3%	-1%	-1%	?
